Reference: paper PMC7862700, “An all-to-all approach to the identification of sequence-specific readers for epigenetic DNA modifications on cytosine”

What was measured:
Assay in all cases: DAPPL (digital affinity profiling via proximity ligation, sequencing); 10 mM Tris-HCl pH 7.5, 50 mM NaCl, 1 mM DTT, 4% glycerol, room temperature, 30 min; GST-TFs on glutathione beads, 16-mer random dsDNA library, 0.1% formaldehyde crosslink after washing; high values mean tight binding
Conditions in all cases: protein: recombinant; tags: N-terminal GST; dsDNA, one strand shown
[1] = molecular target: T1, FLI1 (Homo sapiens, UniProt Q01543 1-452)
T1 sequence: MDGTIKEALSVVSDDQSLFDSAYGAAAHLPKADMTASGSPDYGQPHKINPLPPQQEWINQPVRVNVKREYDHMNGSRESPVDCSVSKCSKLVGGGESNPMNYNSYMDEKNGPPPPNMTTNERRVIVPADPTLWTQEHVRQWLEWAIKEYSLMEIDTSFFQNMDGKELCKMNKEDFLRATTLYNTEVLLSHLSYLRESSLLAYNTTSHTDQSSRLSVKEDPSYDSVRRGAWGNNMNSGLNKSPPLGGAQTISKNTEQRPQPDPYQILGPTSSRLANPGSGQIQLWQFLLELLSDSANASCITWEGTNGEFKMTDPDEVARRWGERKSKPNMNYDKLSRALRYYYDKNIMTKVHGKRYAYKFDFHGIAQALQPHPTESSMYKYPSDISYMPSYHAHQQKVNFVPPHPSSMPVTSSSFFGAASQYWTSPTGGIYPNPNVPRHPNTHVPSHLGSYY
Method in brief: (§1)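 Human transcription factors were made in yeast as GST fusions, captured on glutathione beads and barcoded with DNA. With a tag-only sample included, the pool was incubated with 200 nmole of a random double-stranded 16-mer DNA library in Tris/NaCl/DTT/glycerol buffer at room temperature for 30 min, then crosslinked with 0.1% formaldehyde after washing, ligated by proximity, amplified and sequenced. For binding signal, each hexamer's read frequency for a factor is divided by its frequency for the tag-only sample.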

[2] = molecular target: T2, ELK1 (Homo sapiens, UniProt P19419 1-428)
T2 sequence: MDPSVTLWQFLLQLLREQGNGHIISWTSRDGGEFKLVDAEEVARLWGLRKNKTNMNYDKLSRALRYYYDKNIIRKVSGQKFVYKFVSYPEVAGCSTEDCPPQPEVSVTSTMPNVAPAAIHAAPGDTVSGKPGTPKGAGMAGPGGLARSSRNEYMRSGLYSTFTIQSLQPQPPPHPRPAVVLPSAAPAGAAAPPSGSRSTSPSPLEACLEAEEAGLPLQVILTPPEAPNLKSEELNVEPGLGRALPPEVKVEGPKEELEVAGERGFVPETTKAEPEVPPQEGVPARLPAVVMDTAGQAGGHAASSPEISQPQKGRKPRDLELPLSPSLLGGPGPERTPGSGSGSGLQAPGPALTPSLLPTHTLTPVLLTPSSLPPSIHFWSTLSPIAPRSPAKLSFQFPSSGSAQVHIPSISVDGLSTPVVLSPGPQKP
Method in brief: as §1

[3] = molecular target: T3, GABPA (Homo sapiens, UniProt Q06546 1-454)
T3 sequence: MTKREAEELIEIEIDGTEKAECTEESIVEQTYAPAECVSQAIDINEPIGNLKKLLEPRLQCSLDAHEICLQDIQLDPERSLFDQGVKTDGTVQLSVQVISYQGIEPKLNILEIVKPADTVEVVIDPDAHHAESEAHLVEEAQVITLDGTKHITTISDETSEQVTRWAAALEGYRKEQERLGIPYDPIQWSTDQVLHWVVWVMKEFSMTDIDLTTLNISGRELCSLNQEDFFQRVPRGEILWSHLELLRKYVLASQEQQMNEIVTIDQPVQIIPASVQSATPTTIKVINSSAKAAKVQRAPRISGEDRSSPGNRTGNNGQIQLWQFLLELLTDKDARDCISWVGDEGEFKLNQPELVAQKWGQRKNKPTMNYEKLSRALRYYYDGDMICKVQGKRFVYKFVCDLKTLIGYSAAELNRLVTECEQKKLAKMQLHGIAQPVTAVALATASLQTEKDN
Method in brief: as §1

[4] = molecular target: T4, ERG (Homo sapiens, UniProt P11308 1-479)
T4 sequence: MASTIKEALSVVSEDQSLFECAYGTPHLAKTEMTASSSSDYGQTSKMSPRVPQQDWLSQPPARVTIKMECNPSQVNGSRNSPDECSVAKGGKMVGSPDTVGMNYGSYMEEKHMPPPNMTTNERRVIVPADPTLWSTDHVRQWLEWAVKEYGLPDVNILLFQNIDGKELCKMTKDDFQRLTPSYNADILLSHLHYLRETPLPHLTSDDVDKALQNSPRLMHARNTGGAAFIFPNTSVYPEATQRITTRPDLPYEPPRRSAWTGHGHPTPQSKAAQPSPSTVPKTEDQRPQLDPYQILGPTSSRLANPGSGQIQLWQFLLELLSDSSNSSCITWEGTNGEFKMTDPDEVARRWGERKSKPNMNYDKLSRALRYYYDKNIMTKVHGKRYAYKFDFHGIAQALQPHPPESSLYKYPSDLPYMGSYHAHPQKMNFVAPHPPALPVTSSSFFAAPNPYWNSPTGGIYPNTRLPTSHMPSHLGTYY
Method in brief: as §1

[5] = molecular target: ELF1 (Homo sapiens, UniProt P32519 1-619)
Method in brief: as §1

[6] = molecular target: T5, EHF (Homo sapiens, UniProt Q9NZC4 1-300)
T5 sequence: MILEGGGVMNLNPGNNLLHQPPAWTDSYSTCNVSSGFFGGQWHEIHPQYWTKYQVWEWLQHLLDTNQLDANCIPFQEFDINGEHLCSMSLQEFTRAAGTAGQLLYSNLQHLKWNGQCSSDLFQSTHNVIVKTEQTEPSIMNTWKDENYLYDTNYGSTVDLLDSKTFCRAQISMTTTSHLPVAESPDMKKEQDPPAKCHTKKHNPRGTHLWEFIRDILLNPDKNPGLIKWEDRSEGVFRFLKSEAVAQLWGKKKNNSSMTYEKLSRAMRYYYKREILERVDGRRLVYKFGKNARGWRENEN
Method in brief: as §1

[7] = molecular target: SPI1 (Homo sapiens, UniProt P17947 1-270)
Method in brief: as §1

[8] = molecular target: T6, ELK3 (Homo sapiens, UniProt P41970 1-407)
T6 sequence: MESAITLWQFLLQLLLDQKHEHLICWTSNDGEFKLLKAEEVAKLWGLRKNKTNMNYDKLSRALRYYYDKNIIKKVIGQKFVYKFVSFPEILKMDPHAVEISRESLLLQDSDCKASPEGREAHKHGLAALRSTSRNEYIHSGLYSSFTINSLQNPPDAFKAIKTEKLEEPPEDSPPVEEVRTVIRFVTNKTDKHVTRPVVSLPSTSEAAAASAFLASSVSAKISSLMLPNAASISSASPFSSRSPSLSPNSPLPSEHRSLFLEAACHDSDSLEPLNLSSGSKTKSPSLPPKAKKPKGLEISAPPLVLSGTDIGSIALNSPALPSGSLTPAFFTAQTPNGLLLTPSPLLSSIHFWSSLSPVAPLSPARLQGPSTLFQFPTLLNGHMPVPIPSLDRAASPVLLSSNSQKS
Method in brief: as §1

[9] = molecular target: T7, FEV (Homo sapiens, UniProt Q99581 1-238)
T7 sequence: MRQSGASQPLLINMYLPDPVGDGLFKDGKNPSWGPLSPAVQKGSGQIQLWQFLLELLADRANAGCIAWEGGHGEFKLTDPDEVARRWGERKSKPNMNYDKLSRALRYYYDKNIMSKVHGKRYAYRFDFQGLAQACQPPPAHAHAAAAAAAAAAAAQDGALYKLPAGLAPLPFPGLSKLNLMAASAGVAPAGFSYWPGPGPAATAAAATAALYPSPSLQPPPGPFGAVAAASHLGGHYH
Method in brief: as §1

[10] = molecular target: ETV5 (Homo sapiens, UniProt P41161 1-510)
Method in brief: as §1

[11] = molecular target: T8, SPIC (Homo sapiens, UniProt Q8N5J4 1-248)
T8 sequence: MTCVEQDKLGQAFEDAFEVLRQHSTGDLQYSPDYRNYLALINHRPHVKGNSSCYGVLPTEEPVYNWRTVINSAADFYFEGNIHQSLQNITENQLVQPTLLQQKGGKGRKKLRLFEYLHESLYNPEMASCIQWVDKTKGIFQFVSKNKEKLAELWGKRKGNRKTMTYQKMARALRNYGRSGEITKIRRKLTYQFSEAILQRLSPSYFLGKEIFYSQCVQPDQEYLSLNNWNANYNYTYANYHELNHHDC
Method in brief: as §1

[12] = molecular target: ELF4 (Homo sapiens, UniProt Q99607 1-663)
Method in brief: as §1

[13] = molecular target: T9, ELK4 (Homo sapiens, UniProt P28324-2 1-405)
T9 sequence: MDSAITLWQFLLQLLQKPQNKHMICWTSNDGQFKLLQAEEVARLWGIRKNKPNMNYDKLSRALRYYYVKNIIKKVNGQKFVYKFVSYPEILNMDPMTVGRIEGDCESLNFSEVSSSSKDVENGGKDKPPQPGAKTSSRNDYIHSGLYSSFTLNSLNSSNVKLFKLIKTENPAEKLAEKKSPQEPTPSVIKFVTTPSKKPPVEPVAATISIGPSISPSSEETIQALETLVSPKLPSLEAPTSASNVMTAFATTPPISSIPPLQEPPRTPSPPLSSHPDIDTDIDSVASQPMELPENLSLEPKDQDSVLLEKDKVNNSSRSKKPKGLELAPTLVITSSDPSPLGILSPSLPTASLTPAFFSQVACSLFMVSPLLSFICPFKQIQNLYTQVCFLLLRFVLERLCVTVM
Method in brief: as §1

[14] = molecular target: T10, ETV2 (Homo sapiens, UniProt O00321 1-342)
T10 sequence: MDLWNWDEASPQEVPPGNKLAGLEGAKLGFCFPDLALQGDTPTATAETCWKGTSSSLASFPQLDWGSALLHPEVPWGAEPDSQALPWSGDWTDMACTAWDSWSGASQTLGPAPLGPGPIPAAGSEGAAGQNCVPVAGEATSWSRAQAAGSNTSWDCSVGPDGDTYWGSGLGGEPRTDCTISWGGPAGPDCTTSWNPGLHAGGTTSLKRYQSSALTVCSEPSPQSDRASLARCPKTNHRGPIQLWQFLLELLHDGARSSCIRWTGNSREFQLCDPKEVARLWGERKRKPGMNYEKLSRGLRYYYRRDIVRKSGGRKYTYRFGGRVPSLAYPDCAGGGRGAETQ
Method in brief: as §1

[15] = molecular target: T11, ELF3 (Homo sapiens, UniProt P78545 1-371)
T11 sequence: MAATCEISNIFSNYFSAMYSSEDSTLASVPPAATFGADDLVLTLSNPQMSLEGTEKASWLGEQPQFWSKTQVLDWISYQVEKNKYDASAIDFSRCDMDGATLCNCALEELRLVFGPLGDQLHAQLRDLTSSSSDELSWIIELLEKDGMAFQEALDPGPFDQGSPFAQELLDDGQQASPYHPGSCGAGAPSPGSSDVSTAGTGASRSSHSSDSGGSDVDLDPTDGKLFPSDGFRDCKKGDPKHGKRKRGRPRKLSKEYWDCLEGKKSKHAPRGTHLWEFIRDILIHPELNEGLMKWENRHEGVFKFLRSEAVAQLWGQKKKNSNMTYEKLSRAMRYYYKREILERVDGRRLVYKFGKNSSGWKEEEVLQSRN
Method in brief: as §1

[16] = molecular target: ETV1 (Homo sapiens, UniProt P50549 1-477)
Method in brief: as §1

ETV5, sequence (P41161 whole entry): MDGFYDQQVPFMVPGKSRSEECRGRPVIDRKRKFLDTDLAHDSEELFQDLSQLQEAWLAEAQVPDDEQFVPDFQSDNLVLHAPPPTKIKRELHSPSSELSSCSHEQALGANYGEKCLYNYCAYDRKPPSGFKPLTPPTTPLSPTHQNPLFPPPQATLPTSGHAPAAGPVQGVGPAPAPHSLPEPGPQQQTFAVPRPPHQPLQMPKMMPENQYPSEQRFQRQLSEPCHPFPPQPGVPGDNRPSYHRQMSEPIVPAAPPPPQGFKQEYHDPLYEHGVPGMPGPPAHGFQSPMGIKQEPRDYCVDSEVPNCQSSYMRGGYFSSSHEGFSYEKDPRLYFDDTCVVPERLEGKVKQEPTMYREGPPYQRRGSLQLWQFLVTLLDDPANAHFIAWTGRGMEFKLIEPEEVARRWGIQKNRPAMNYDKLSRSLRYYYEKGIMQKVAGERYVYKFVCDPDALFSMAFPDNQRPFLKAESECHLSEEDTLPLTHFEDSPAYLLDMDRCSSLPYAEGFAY
ELF1, sequence (P32519 whole entry): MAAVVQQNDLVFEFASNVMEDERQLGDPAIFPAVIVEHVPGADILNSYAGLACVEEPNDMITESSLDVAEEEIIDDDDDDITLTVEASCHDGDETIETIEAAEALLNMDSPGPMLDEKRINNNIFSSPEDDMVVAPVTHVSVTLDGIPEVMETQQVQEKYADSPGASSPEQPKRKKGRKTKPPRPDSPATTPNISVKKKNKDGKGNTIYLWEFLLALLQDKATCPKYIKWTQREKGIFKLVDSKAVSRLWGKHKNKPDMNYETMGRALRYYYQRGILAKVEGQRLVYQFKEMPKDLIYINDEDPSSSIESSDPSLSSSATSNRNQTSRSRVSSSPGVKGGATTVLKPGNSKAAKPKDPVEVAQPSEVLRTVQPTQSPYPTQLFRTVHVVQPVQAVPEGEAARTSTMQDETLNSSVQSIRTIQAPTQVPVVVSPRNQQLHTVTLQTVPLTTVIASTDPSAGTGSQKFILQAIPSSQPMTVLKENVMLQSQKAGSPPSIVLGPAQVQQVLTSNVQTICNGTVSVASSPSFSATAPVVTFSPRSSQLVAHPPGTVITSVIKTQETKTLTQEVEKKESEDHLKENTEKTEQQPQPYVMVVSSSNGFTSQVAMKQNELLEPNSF
ELF4, sequence (Q99607 whole entry): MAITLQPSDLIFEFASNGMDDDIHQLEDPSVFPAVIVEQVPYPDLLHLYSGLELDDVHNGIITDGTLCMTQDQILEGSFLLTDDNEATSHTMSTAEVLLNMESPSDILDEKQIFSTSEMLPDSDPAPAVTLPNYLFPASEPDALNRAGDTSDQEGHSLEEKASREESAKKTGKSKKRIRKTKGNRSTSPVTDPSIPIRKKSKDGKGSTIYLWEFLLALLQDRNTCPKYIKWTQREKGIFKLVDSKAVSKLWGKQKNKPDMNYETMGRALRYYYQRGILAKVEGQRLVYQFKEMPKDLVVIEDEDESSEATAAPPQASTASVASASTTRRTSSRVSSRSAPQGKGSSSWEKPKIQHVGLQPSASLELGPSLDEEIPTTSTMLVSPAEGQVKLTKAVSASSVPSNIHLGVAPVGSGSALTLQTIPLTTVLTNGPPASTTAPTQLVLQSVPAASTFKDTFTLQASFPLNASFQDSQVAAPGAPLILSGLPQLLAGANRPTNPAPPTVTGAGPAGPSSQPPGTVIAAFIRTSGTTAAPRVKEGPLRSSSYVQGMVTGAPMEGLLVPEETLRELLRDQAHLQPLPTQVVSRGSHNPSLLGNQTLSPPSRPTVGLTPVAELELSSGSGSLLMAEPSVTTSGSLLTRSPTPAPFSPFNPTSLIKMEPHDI
ETV1, sequence (P50549 whole entry): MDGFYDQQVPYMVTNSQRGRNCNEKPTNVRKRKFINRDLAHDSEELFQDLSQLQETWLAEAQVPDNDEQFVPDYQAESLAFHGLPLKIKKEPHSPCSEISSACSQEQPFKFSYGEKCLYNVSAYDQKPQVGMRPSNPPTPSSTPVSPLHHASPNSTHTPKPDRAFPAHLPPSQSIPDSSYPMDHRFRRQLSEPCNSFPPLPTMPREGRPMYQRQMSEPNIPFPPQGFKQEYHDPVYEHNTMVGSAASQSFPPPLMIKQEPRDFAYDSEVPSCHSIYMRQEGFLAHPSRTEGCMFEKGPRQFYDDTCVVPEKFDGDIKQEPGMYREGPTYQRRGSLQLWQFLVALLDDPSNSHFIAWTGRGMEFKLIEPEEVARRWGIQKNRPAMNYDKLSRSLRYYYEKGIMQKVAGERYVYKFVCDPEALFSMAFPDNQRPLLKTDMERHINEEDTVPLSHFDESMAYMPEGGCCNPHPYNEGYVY

Sequence | binding signal [1] | binding signal [2] | binding signal [3] | binding signal [4] | binding signal [5] | binding signal [6] | binding signal [7] | binding signal [8] | binding signal [9] | binding signal [10] | binding signal [11] | binding signal [12] | binding signal [13] | binding signal [14] | binding signal [15] | binding signal [16]
CAAGGT | 1.1 fold enrichment (6-mer frequency, TF over GST control) | 1.13 fold enrichment (6-mer frequency, TF over GST control) | 1.03 fold enrichment (6-mer frequency, TF over GST control) | 1.07 fold enrichment (6-mer frequency, TF over GST control) | 1.05 fold enrichment (6-mer frequency, TF over GST control) | 1.13 fold enrichment (6-mer frequency, TF over GST control) | 1.02 fold enrichment (6-mer frequency, TF over GST control) | 1.12 fold enrichment (6-mer frequency, TF over GST control) | 1.04 fold enrichment (6-mer frequency, TF over GST control) | 1.04 fold enrichment (6-mer frequency, TF over GST control) | 1 fold enrichment (6-mer frequency, TF over GST control) | 1.11 fold enrichment (6-mer frequency, TF over GST control) | 1.16 fold enrichment (6-mer frequency, TF over GST control) | 1.12 fold enrichment (6-mer frequency, TF over GST control) | 1.15 fold enrichment (6-mer frequency, TF over GST control) | 1.13 fold enrichment (6-mer frequency, TF over GST control)
CTACAG | 1.17 fold enrichment (6-mer frequency, TF over GST control) | 1.01 fold enrichment (6-mer frequency, TF over GST control) | 1.16 fold enrichment (6-mer frequency, TF over GST control) | 1.03 fold enrichment (6-mer frequency, TF over GST control) | 1.08 fold enrichment (6-mer frequency, TF over GST control) | 1.05 fold enrichment (6-mer frequency, TF over GST control) | – | 1.08 fold enrichment (6-mer frequency, TF over GST control) | 1.04 fold enrichment (6-mer frequency, TF over GST control) | 1.07 fold enrichment (6-mer frequency, TF over GST control) | 1.04 fold enrichment (6-mer frequency, TF over GST control) | 1.02 fold enrichment (6-mer frequency, TF over GST control) | 1.07 fold enrichment (6-mer frequency, TF over GST control) | 1.02 fold enrichment (6-mer frequency, TF over GST control) | 1 fold enrichment (6-mer frequency, TF over GST control) | 1.06 fold enrichment (6-mer frequency, TF over GST control)
